{
  "source": "the supplement of paper PMC11732987",
  "about": "“Enantioselective OTUD7B fragment discovery through chemoproteomics screening and high-throughput optimisation” (Communications Chemistry, 2025)",
  "experiment_in_all_cases": "log2 ratio of Biotin-Ahx-Ub-VS probe labelling (fragment/DMSO); higher = less target engagement (more negative = stronger competition), active = hit call of the paper (q ≤ 0.05, log2 ratio ≤ -1)",
  "conditions_in_all_cases": "compound concentration: 200 uM; treatment time: 3 h",
  "key": {"[1]": {"biological_target": "USP16 (UniProt Q9Y5T5)", "sequence (Q9Y5T5 whole entry, looked up, the tested form may be a part)": "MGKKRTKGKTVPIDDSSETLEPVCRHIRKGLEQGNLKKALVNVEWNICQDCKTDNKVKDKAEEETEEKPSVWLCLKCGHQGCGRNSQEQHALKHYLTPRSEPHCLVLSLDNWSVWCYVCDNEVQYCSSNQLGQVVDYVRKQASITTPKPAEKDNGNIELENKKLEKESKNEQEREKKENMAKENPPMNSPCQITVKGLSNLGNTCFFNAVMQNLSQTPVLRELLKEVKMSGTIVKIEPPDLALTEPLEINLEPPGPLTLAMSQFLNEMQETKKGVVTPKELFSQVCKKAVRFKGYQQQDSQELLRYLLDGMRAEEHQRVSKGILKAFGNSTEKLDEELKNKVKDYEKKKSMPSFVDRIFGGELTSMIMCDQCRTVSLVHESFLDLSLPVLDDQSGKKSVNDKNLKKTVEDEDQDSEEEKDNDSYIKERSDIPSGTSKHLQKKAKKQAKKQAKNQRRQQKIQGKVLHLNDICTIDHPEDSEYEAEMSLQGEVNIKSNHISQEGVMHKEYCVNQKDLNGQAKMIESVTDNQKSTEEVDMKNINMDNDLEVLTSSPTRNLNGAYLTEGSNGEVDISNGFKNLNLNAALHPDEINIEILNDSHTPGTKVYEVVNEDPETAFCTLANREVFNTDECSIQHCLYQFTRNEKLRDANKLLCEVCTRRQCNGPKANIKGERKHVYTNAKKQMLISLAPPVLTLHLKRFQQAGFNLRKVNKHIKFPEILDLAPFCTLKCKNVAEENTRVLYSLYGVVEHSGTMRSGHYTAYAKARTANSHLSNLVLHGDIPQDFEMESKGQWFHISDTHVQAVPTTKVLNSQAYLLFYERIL", "outline": "(§1)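 Labelled DUBs from HEK293T lysate were NeutrAvidin-enriched, digested with LysC and trypsin, and run by diaPASEF LC-MS/MS. Before that, each 495 µg sample in Tris/CHAPS/IGEPAL buffer with protease inhibitors was treated in triplicate with fragment at 200 µM or vehicle for 3 h, then with Biotin-Ahx-Ub-VS at 0.5 µM final for 1 h. Values are average log2 ratios of fragment over vehicle by unpaired t-test, based on global-median-normalised Spectronaut label-free quantities from proteins with ≥2 unique peptides.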"}, "[2]": {"biological_target": "T1, USP19 (UniProt O94966)", "T1 sequence (whole entry)": "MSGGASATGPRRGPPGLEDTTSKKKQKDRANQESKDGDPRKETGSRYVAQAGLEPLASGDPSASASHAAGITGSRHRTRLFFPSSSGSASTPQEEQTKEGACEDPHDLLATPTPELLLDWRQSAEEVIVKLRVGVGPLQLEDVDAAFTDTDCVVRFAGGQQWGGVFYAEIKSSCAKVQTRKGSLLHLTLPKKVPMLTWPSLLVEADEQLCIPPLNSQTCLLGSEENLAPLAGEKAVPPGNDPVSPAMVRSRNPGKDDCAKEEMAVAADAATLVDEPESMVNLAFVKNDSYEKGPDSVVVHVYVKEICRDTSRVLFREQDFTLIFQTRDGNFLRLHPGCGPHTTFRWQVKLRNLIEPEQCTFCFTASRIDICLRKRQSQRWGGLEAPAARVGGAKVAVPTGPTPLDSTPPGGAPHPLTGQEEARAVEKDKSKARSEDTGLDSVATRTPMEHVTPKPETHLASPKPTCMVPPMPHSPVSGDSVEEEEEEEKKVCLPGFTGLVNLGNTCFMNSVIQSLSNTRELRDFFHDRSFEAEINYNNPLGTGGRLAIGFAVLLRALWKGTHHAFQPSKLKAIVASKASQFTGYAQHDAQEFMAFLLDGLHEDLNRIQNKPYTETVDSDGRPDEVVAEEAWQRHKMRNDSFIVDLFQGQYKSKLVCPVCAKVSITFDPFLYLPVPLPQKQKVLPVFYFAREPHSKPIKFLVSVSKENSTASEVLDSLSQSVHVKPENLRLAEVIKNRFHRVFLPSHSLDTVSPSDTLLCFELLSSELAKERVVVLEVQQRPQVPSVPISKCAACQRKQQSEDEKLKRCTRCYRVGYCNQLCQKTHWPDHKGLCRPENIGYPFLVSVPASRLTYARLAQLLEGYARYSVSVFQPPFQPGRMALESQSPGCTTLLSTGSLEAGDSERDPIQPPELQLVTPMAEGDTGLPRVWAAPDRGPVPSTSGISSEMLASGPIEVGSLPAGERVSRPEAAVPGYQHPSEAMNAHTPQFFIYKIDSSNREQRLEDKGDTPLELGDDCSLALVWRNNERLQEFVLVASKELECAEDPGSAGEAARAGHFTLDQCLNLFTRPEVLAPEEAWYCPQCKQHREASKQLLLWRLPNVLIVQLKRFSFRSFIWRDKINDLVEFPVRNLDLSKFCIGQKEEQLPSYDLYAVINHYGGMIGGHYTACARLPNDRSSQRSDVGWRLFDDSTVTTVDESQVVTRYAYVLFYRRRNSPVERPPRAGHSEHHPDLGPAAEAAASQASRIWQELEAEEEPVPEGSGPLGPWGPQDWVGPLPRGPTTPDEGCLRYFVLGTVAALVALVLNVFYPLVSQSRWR", "outline": "as §1"}, "[3]": {"biological_target": "USP24 (UniProt Q9UPU5)", "sequence (Q9UPU5 whole entry)": "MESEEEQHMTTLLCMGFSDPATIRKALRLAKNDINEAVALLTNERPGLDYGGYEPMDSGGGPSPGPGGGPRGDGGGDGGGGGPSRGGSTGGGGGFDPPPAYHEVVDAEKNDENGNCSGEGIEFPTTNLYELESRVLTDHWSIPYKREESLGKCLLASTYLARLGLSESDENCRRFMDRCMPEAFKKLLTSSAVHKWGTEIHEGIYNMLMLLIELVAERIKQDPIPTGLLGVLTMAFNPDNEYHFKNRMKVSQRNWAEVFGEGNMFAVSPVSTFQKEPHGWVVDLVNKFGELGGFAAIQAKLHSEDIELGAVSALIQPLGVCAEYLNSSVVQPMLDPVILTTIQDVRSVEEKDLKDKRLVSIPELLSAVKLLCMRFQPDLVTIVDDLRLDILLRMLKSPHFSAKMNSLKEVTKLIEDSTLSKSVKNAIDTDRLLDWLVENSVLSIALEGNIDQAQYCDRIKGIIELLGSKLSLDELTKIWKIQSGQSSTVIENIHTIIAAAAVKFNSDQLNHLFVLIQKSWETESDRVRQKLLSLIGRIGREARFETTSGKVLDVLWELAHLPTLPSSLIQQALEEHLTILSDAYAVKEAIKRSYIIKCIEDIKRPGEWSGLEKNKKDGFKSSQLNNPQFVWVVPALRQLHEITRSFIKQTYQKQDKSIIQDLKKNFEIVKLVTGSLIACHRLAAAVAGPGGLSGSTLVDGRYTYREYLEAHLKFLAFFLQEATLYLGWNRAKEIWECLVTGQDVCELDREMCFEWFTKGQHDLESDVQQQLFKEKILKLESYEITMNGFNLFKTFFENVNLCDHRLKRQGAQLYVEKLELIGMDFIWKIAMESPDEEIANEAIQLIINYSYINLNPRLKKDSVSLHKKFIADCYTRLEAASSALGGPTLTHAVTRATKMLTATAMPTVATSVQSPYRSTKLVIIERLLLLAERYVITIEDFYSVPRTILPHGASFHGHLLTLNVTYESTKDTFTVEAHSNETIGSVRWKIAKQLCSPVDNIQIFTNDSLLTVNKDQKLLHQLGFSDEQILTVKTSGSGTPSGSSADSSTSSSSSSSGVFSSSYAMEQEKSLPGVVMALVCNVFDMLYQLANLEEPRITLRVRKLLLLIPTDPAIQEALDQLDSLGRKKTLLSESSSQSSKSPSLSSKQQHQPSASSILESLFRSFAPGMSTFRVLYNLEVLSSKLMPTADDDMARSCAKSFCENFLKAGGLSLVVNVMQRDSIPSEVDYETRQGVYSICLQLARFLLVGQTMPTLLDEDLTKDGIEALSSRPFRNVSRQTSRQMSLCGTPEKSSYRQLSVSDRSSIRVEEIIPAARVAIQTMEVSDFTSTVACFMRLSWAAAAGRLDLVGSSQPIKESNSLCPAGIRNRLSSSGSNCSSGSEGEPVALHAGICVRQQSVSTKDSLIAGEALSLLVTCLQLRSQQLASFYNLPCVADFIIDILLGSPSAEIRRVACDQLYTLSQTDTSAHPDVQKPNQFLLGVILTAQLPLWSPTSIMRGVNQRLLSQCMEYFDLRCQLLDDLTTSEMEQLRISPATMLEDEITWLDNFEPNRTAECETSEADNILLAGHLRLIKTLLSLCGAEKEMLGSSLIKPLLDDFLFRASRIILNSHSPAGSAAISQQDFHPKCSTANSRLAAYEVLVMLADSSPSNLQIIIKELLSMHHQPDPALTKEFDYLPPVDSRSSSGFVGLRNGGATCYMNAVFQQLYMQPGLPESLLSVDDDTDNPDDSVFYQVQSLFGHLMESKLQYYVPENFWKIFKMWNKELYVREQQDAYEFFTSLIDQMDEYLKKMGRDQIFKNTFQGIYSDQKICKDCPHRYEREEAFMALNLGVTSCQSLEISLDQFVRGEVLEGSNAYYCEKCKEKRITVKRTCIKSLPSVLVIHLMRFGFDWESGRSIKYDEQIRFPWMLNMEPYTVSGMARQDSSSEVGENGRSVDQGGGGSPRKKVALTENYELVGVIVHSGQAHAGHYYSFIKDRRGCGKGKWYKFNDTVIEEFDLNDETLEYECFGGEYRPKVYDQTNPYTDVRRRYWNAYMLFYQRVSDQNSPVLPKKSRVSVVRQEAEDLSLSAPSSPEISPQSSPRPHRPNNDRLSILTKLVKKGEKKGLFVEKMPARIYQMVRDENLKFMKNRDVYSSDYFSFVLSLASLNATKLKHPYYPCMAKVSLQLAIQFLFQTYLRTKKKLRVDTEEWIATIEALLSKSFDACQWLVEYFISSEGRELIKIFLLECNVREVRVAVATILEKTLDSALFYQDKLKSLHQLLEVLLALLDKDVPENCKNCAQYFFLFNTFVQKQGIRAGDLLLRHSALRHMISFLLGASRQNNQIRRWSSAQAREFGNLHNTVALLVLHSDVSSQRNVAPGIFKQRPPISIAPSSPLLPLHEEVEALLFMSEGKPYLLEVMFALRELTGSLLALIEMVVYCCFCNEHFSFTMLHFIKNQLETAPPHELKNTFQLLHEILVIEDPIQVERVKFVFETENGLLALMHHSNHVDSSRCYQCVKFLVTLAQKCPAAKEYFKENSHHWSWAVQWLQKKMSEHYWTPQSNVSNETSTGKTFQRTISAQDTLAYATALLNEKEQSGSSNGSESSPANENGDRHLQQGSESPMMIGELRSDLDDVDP", "outline": "as §1"}, "[4]": {"biological_target": "T2, USP25 (UniProt Q9UHP3)", "T2 sequence (whole entry)": "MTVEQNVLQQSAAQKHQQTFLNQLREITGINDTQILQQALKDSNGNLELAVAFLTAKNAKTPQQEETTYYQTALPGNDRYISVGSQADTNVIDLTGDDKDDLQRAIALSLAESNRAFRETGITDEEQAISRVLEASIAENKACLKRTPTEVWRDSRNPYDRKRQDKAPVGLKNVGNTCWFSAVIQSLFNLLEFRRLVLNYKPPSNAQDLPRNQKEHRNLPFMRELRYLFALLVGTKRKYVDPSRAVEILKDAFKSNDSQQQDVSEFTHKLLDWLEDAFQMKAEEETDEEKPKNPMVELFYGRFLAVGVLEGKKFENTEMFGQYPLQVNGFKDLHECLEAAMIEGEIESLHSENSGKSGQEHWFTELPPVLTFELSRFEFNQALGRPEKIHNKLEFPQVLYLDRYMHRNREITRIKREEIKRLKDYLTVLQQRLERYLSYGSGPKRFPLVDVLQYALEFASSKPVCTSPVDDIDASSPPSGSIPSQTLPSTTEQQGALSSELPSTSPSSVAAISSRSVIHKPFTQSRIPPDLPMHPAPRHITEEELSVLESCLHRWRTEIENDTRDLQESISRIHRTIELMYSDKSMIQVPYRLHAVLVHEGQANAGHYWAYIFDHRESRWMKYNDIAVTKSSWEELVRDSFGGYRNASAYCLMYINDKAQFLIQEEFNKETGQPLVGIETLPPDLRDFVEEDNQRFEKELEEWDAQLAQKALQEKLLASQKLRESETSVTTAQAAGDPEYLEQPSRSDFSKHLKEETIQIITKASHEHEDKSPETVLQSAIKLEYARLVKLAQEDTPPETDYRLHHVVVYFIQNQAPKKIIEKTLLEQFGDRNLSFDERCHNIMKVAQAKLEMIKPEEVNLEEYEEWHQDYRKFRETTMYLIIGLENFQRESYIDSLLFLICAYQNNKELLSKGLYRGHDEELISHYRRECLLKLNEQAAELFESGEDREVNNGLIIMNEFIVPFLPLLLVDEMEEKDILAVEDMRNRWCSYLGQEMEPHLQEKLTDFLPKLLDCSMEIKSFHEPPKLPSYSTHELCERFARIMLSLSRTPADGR", "outline": "as §1"}, "[5]": {"biological_target": "T3, USP28 (UniProt Q96RU2)", "T3 sequence (whole entry)": "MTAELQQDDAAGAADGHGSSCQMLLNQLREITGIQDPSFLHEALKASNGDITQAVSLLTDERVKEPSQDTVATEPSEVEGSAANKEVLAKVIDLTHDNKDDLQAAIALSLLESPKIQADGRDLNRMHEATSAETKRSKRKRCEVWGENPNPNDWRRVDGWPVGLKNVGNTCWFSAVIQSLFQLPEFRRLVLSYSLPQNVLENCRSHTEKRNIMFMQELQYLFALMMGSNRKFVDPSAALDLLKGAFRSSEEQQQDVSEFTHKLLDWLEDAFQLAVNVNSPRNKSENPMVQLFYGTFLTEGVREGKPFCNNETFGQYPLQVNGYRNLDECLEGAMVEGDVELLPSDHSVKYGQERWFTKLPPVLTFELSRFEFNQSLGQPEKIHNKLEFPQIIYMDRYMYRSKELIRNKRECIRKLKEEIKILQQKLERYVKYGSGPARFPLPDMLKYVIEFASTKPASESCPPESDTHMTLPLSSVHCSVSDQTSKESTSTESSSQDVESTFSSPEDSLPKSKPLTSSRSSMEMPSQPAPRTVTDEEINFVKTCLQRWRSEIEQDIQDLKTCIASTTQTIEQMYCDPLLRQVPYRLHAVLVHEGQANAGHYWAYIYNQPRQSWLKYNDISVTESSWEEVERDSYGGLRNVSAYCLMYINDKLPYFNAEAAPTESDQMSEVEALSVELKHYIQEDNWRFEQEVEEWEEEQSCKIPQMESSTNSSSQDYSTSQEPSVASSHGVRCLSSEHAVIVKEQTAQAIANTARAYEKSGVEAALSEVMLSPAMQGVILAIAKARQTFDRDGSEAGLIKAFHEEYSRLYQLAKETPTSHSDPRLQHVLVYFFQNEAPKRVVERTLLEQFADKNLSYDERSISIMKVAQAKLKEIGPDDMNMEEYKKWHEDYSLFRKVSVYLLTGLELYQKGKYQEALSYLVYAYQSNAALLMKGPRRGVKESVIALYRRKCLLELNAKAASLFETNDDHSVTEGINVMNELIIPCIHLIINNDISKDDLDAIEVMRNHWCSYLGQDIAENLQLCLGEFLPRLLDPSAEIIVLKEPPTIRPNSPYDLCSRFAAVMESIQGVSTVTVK", "outline": "as §1"}},
  "note": "Values without a mark were called inactive.",
  "data": [
    {"smiles": "O=C(CCl)N1CCN(C(=O)N2CCCCC2)CC1", "values": [
      {"measurement": "log2 ratio of Biotin-Ahx-Ub-VS probe labelling", "setting": "[1]", "result": 0.0515},
      {"measurement": "log2 ratio of Biotin-Ahx-Ub-VS probe labelling", "setting": "[2]", "result": -0.943},
      {"measurement": "log2 ratio of Biotin-Ahx-Ub-VS probe labelling", "setting": "[3]", "result": "-1.28 (active)"},
      {"measurement": "log2 ratio of Biotin-Ahx-Ub-VS probe labelling", "setting": "[4]", "result": "-1.09 (active)"},
      {"measurement": "log2 ratio of Biotin-Ahx-Ub-VS probe labelling", "setting": "[5]", "result": "-1.23 (active)"}
    ]}
  ]
}
